Reference: PubChem BioAssay (Tox21)
Values joined by “and” are separate entries in the source; they are usually repeats but may differ in a detail not shown here. Equal entries are not always repeated. Records with an inconclusive call do not appear. Entries that show only a call come without a potency. Some compounds were tested as several samples or in several runs, with calls that do not always agree. Active and inactive are the calls of the source. Unless noted, calls come from the whole dose curve.

Molecular target: Nuclear receptor ROR-gamma (Homo sapiens) (UniProt P51449)
Test: qHTS assay to identify small molecule antagonists of the retinoid-related orphan receptor gamma (ROR-gamma) signaling pathway (AID 1159521; active = well fitted inhibition curve with a large enough effect in the repeat runs; note: nearly all actives have a fitted effect of over 50% in size)
Conditions: Tet-on RORgamma CHO cells, RORE-luciferase, 16 h; series mostly up to 92.4 µM
Summary of the method: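 RORγ antagonism is scored from reduced reporter luminescence in Tet-on CHO cells. Induction used 1 uM final doxycycline hyclate for 16 h at 37 C, following a 2 h compound exposure.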
Potency is the fitted concentration of half-maximal effect.

SMILES	Potency
COCCOCCOCCO	inactive
c1ccc2c(c1)ccc1ncccc12	inactive
Cc1ccc(C(C)(C)C)cc1	inactive
CCCCCCCCCCCCO	inactive
c1ccc2cc3ccccc3cc2c1	inactive
CCO[Si](CCCNC(N)=O)(OCC)OCC	inactive
Cc1ccc(S(=O)(=O)NCl)cc1	inactive
CCC/C=C/C=O	inactive
Cc1ccc(N)c([N+](=O)[O-])c1	inactive
CC(C)(Oc1ccc(Cl)cc1)C(=O)O	inactive
CC/C=C\C/C=C\C/C=C\CCCCCCCC(=O)O	inactive
CNC[C@H](O)c1ccc(O)c(O)c1	inactive
C1COCCN1	inactive
Brc1nc2ccccc2s1	inactive
CN(C)/N=N/c1nc[nH]c1C(N)=O	inactive
Cc1ccc(C)c(O)c1	inactive
CCCCCCOCCOCCO	inactive
COC(=O)c1ccc(C)cc1	inactive
COc1cc([C@H]2Oc3cc([C@H]4Oc5cc(O)cc(O)c5C(=O)[C@@H]4O)ccc3O[C@@H]2CO)ccc1O	inactive
NCCOCCO	inactive

SMILES	Potency
C[C@]12C=CC(=O)C=C1CC[C@H]1[C@@H]3C[C@@H](O)[C@](O)(C(=O)CO)[C@@]3(C)C[C@H](O)[C@@]12F	inactive
O=S1(=O)CCCO1	inactive
CC(=O)Nc1ccc2c(c1)Cc1cc(NC(C)=O)ccc1-2	inactive
COc1ccc(C(=O)c2ccccc2O)c(O)c1	inactive
CCCCCCC(C)O (stereo not drawn)	inactive
CC1(C)C(C=C(Cl)Cl)C1C(=O)OCc1cccc(Oc2ccccc2)c1 (stereo not drawn)	54.1 µM (active) and inactive
Nc1ccc(O)c(N)c1	inactive
c1ccc2ncccc2c1	inactive
NC[C@H](O)c1ccc(O)c(O)c1	inactive
OC[C@@H](O)[C@@H](O[C@@H]1O[C@H](CO)[C@H](O)[C@H](O)[C@H]1O)[C@H](O)[C@@H](O)CO	inactive
C=C[C@@]1(C)CC(=O)[C@]2(O)[C@@]3(C)[C@@H](O)CCC(C)(C)[C@@H]3[C@H](O)[C@H](OC(C)=O)[C@@]2(C)O1	54.5 µM (active)
Cc1ccc([N+](=O)[O-])c(C)c1	2.43 µM (active) and inactive
Clc1ccc(Sc2cc(Cl)c(Cl)cc2Cl)cc1	inactive
Nc1cc(Cl)c(N)c(Cl)c1	inactive
O=C(O)CCCC(=O)O	inactive
c1ccc2c(c1)ccc1cc3c(ccc4ccccc43)cc12	inactive
COC(=O)C(C)Oc1ccc(Oc2ncc(C(F)(F)F)cc2Cl)cc1 (stereo not drawn)	inactive
C=CC(=O)OCCCC	inactive
CCC(=O)O[C@H]1[C@H](O[C@@H]2[C@@H](C)[C@H](O[C@H]3C[C@@](C)(OC)[C@@H](O)[C@H](C)O3)[C@@H](C)C(=O)O[C@H](CC)[C@@](C)(O)[C@H](O)[C@@H](C)C(=O)[C@H](C)C[C@@]2(C)O)O[C@H](C)C[C@@H]1N(C)C	inactive

System: not listed separately
Test: qHTS assay to identify small molecule agonists of the AP-1 signaling pathway - cell viability counter screen (AID 1159525); note: nearly all actives have a fitted effect of over 55% in size
Conditions: ME-180 (cervical carcinoma) AP-1-bla cells viability, ATP luminescence, 5 h; series mostly up to 76.8 µM
Summary of the method: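 AP-1-bla ME-180 cells in Opti-MEM with 0.5% dialyzed FBS, compound exposure 5 h at 37 C in 15-point titration. Viability read in the same wells as ATP content by CellTiter-Glo luminescence, normalised to tetra-n-octylammonium bromide and DMSO controls.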

SMILES	Potency
COCCOCCOCCO	inactive
c1ccc2c(c1)ccc1ncccc12	inactive
Cc1ccc(C(C)(C)C)cc1	inactive
CCCCCCCCCCCCO	inactive
c1ccc2cc3ccccc3cc2c1	inactive
CCO[Si](CCCNC(N)=O)(OCC)OCC	inactive
Cc1ccc(S(=O)(=O)NCl)cc1	inactive
CCC/C=C/C=O	inactive
Cc1ccc(N)c([N+](=O)[O-])c1	inactive
CC(C)(Oc1ccc(Cl)cc1)C(=O)O	inactive
CC/C=C\C/C=C\C/C=C\CCCCCCCC(=O)O	inactive
CNC[C@H](O)c1ccc(O)c(O)c1	inactive
C1COCCN1	inactive
Brc1nc2ccccc2s1	inactive
CN(C)/N=N/c1nc[nH]c1C(N)=O	inactive
Cc1ccc(C)c(O)c1	inactive
CCCCCCOCCOCCO	inactive
COC(=O)c1ccc(C)cc1	inactive
COc1cc([C@H]2Oc3cc([C@H]4Oc5cc(O)cc(O)c5C(=O)[C@@H]4O)ccc3O[C@@H]2CO)ccc1O	inactive
NCCOCCO	inactive

SMILES	Potency
C[C@]12C=CC(=O)C=C1CC[C@H]1[C@@H]3C[C@@H](O)[C@](O)(C(=O)CO)[C@@]3(C)C[C@H](O)[C@@]12F	inactive
O=S1(=O)CCCO1	inactive
CC(=O)Nc1ccc2c(c1)Cc1cc(NC(C)=O)ccc1-2	inactive
COc1ccc(C(=O)c2ccccc2O)c(O)c1	inactive
CCCCCCC(C)O (stereo not drawn)	inactive
CC1(C)C(C=C(Cl)Cl)C1C(=O)OCc1cccc(Oc2ccccc2)c1 (stereo not drawn)	inactive
Nc1ccc(O)c(N)c1	inactive
c1ccc2ncccc2c1	inactive
NC[C@H](O)c1ccc(O)c(O)c1	inactive
OC[C@@H](O)[C@@H](O[C@@H]1O[C@H](CO)[C@H](O)[C@H](O)[C@H]1O)[C@H](O)[C@@H](O)CO	inactive
C=C[C@@]1(C)CC(=O)[C@]2(O)[C@@]3(C)[C@@H](O)CCC(C)(C)[C@@H]3[C@H](O)[C@H](OC(C)=O)[C@@]2(C)O1	21.9 µM (active) and 21.3 µM (active)
Cc1ccc([N+](=O)[O-])c(C)c1	12.3 µM (active) and inactive
Clc1ccc(Sc2cc(Cl)c(Cl)cc2Cl)cc1	inactive
Nc1cc(Cl)c(N)c(Cl)c1	inactive
O=C(O)CCCC(=O)O	inactive
c1ccc2c(c1)ccc1cc3c(ccc4ccccc43)cc12	inactive
COC(=O)C(C)Oc1ccc(Oc2ncc(C(F)(F)F)cc2Cl)cc1 (stereo not drawn)	inactive
C=CC(=O)OCCCC	inactive
CCC(=O)O[C@H]1[C@H](O[C@@H]2[C@@H](C)[C@H](O[C@H]3C[C@@](C)(OC)[C@@H](O)[C@H](C)O3)[C@@H](C)C(=O)O[C@H](CC)[C@@](C)(O)[C@H](O)[C@@H](C)C(=O)[C@H](C)C[C@@]2(C)O)O[C@H](C)C[C@@H]1N(C)C	inactive
